The list is not random: actives were taken first. Their share in the collection is about 1.8%.
GLP1R cytotox: cytotoxicity counter-screen for GLP-1 receptor inverse agonists | 410,000 compounds, 0.13% hits | HEK293 cAMP-luciferase reporter cells, luminescence, 24 h | Potency, µM (highest dose often 38.3 µM), for inactives: top-dose activity change, negative = inhibition, actives largely listed as inhibitors | AID 624418;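 note: loss of luciferase light is scored as toxicity; potency is the fitted concentration of half-maximal effect; % is set by controls: 0 for no effect and ±100 for the full control effect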
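MLSMR compounds, 24 hr on cells at 37 deg C/5% CO2; luminescence after luciferase reagent (12 min RT). Inhibition counted as the undesired cytotoxic outcome.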
TSHR antagonist: antagonists of human thyroid stimulating hormone receptor; P16473; TSHR-expressing cells, TSH-stimulated cAMP HTRF, 2 h; hits give low values; activity change, negative = inhibition, % at 11.5 µM; 330,000 compounds, 0.2% hits; AID 504810;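 active = activity change below a set negative limit, meaning inhibition stronger than a set level, cut at about -70% in these data; inconclusive = activity change between two set negative limits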; note: % is set by controls: 0 for no effect and ±100 for the full control effect
Target sequence (P16473 whole entry, looked up): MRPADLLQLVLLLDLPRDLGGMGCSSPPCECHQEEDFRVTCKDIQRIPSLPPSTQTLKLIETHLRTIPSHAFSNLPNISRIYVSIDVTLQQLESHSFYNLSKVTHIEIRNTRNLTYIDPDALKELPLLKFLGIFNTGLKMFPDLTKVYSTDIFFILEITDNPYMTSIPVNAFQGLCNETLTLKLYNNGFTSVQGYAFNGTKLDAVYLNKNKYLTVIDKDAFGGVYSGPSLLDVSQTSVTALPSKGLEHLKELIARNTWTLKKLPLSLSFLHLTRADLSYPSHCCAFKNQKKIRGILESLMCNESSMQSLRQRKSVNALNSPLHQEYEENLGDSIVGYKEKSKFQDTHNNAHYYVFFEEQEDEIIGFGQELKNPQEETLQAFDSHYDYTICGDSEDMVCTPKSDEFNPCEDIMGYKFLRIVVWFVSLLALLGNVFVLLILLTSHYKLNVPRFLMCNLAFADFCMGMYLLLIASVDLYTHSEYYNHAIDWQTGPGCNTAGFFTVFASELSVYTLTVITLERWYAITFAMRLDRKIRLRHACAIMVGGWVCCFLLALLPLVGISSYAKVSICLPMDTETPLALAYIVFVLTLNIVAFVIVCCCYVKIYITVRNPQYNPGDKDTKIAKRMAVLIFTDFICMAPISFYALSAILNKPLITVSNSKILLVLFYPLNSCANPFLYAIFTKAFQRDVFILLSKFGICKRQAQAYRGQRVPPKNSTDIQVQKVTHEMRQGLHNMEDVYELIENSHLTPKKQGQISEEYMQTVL
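Inhibition of cAMP made by TSHR-expressing cells under TSH stimulation (4nM final, EC80; 2 h, 37 deg C) is quantified with a one-step lysis HTRF kit, anti-cAMP cryptate versus cAMP-d2.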
GLP-1R inv ag: GLP-1 receptor (human) inverse agonism; P43220; HEK293 GLP-1R CRE-luciferase, luminescence, 24 h; GLP-1R form is constitutively active; Potency, µM (top dose mostly 38.3 µM), for inactives: at the highest dose activity change, negative = inhibition, usual class: inhibitors; 410,000 compounds, 1.6% hits; note: potency is the fitted concentration of half-maximal effect; % is set by controls: 0 for no effect and ±100 for the full control effect; nearly all actives have a fitted effect of over 55% in size
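Readout was luciferase luminescence, measured 12 min after detection reagent at room temperature. Beforehand, GLP-1R reporter HEK293 cells had sat 12 h, then received compounds for 24 hr at 37 deg C.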
GLP1R ag: activates the human GLP-1 receptor; P43220; HEK293 GLP-1R CRE-luciferase, luminescence, 4-6 h; cells express a hypersensitive GLP-1R form; Potency, µM (doses to about 45.6 µM), inactives show at the highest dose activation, usual class: activators; 380,000 compounds, 0.007% hits; AID 624172; note: potency is the fitted concentration of half-maximal effect; % of control where 0% means no effect
PTHR1 agonist: PTHR1 (human) receptor agonism; HEK293 GP2 PTHR1 cells, GloSensor cAMP luminescence, 1 h; Potency, µM (doses to about 115 µM), inactives show top-dose activation, most hits filed as activators; 410,000 compounds, 0.075% hits; AID 743266; note: potency is the fitted concentration of half-maximal effect; nearly all actives have a fitted effect of over 55% in size
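HEK-293-derived GP2 cells expressing PTHR1 and a GloSensor cAMP reporter, 3,000/well, plated overnight, given luciferin plus IBMX (each 0.5 mM as added) for 1 h at 37 °C, then compound for 1 h at 37 °C. Luminescence was read after 15 min at room temperature.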
* hit, by the source's call; i = inactive; ? = inconclusive; · = no result shown; [ ] = another dose, or the depositor's remark. Unless noted, calls come from the whole dose curve; as a rule, active = well fitted curve in the direction sought with a large enough effect; inconclusive = small, poorly fitted or top-dose-only effect, or another doubt; inactive = no such curve, though single readings can be large; an effect the other way counts as inactive or inconclusive.

SMILES	GLP1R cytotox	TSHR antagonist	GLP-1R inv ag	GLP1R ag	PTHR1 agonist
Cc1oc(-c2ccc(C(=O)NCc3ccccc3)cc2)nc1CN1CCc2ccccc21	-6%	·	10µM*	·	-17%
COc1ccc(Cl)cc1NC(=O)c1cc2ccc3ccc(C)[nH]c3c2n1	-17%	·	?	-4%	-27%
Cc1ccccc1Cn1cc(NC(=O)c2noc3c2CC(C(C)(C)C)CC3)cn1 (centres undefined)	2%	-1	0%	0%	i
CCOC(=O)CNC(=O)c1ccc(C)cc1	-3%	-3	3%	8%	-6%
CCCOc1ccc(-c2nc(N3CCN(C)CC3)c3ccccc3n2)cc1	-8%	-7	?	34%	-3%
CCN(CC)CC(O)Cn1c(C)c(-c2ccccc2)c2cc([N+](=O)[O-])ccc21 (centres undefined)	?	-2	4.5µM*	2%	i
O=C(CSc1nc2ccccc2s1)N1N=C(c2cccs2)CC1c1ccc(F)cc1 (centres undefined)	-2%	-6	4µM*	-7%	-7%
CCc1c(C#N)c(SCCC(=O)Nc2ccc(C)cc2)nc2c1C(=O)CC(C)(C)C2	-7%	-13	2.8µM*	-17%	-1%[57.5 µM]
O=C(NCc1cccc(Cl)c1)c1cnc(N2CCCCC2)c2ccccc12	-5%	·	-64%	·	-80%
C[C@@H](C(=O)O)c1ccc(C2CCCCC2)c2ccccc12	·	·	·	-1%	·
CCOC(=O)CC(=O)CSc1nc2c(sc(=S)n2-c2ccc(C)c(C)c2)c(=O)[nH]1	-19%	-11	8.9µM*	5%	-32%
COc1ccc(-c2sc(NC(C)=O)nc2-c2ccccc2)cc1	48%	3	?	-4%	i
COCCn1c(C)cc(C(=O)CSc2nnc(C)s2)c1C	-1%	·	1.3µM*	-11%	-29%[57.5 µM]
O=C(COc1c(Br)cc(Br)c2cccnc12)N1CCCCC1	-1%	9	?	13%	-15%
COc1ccccc1N1CCN(C(=O)c2oc3ccccc3c2N)CC1	?	·	-27%	·	-23%
O=C(CN1C(=O)NC2(CCCC2)C1=O)Nc1cccc(Cl)c1Cl	1%	11	-23%	8%	-10%
CCOC(=O)c1sc2nc(C)nc(NCc3ccc(F)cc3)c2c1C	-14%	-18	7.1µM*	13%	-94%
Cc1cc(C)c(CN2CCN(CCCn3cnc(C(=O)Nc4ccc(C)c(C)c4)n3)CC2)c(C)c1	?	·	13µM*	0%	-19%
O=[N+]([O-])c1cc(Br)c(O)c(C=Nc2ccc(N3CCOCC3)cc2)c1	-21%	-86*	-5%	5%	-9%
CO/N=C(\C(=O)N[C@@H]1C(=O)N2C(C(=O)[O-])=C(C[n+]3cccc4c3CCCC4)CS[C@H]12)c1csc(N)n1	·	·	·	-2%	·
CC/C=C(/C(=O)N[C@@H]1C(=O)N2C(C(=O)OCOC(=O)C(C)(C)C)=C(COC(N)=O)CS[C@H]12)c1csc(N)n1	·	·	·	-2%	·
CCOC(=O)c1cnc2ccc(OCC)cc2c1N1CCN(c2ccccc2)CC1	-23%	-11	8.9µM*	0%	-1%[57.5 µM]
CCOC(=O)c1c(C)oc2ncnc(N3CCN(c4ccccc4)CC3)c12	-4%	·	-21%	·	-41%
O=C(CCl)N(Cc1ccccc1)c1ccccc1	?	8	?	-2%	-18%
COc1ccc2c(c1)C=C(CN1CCC(CO)(CCc3ccccc3)CC1)CO2	1%	14	?	22%	-3%
SMILES	GLP1R cytotox	TSHR antagonist	GLP-1R inv ag	GLP1R ag	PTHR1 agonist
Cc1cc(C(=O)NCCN2CCN(c3cccc(Cl)c3)CC2)n(-c2ccccc2)n1	-25%	19	6.3µM*	-5%	-16%
CC(=O)Nc1nonc1-c1nnc(SCC(=O)Nc2ccc(F)cc2F)n1-c1ccccc1	0%	·	-3%	·	i
COc1ccc(C2=Nn3c(nnc3-c3cccnc3)SC2)cc1OC	8%	2	0%	2µM*	-6%[57.5 µM]
O=C(c1ccc(OC2CCN(Cc3ccccc3C(F)(F)F)CC2)cc1)N1CCCCC1	?	-23	5µM*	-4%	-34%
O=C1[C@H]2[C@@H](c3ccc(F)cc3)N3C(=O)N(c4cccc(F)c4)C(=O)[C@@]3(Cc3ccccc3)[C@H]2C(=O)N1C1CCCCC1	2%	-3	?	-4%	-15%
CCCCn1c(N)c(N(CCOC)C(=O)CSCc2ccc(Cl)c(Cl)c2)c(=O)[nH]c1=O	6%	-17	-17%	0%	-18%
COc1cccc(OCCn2cccc2/C=C2/C(=N)N3OC(C)=CC3=NC2=O)c1	2%	-11	15%	1%	-1%

Screening results deposited in PubChem BioAssay by National Center for Advancing Translational Sciences (NCATS).
